The panel holds about 79,000 compounds, 15% with a hit somewhere; the sample as a whole holds those more often. Rule as the data show it: active = growth inhibition above about 70%; inactive = the rest.
What was measured:
[1] = NCI Yeast Anticancer Drug Screen. Data for the rad50 strain (AID 155);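 also: 0% = growth of vehicle-only cultures of the same strain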; settings: S. cerevisiae rad50 strain growth inhibition, stronger effect = higher value; at 50.0 µM unless noted
Procedure, shortened: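 Compounds were tested on a yeast strain with an engineered DNA damage repair alteration; the reported value is growth inhibition normalised to vehicle treatment.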

[2] = NCI Yeast Anticancer Drug Screen. Data for the mec2-1 strain (AID 157); settings: S. cerevisiae mec2-1 strain, stronger effect = higher value; at 50.0 µM unless noted
Procedure, shortened: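 Strain: mec2-1 (DNA repair/cell cycle alteration). Compound exposure, then growth measured; inhibition expressed relative to vehicle.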

[3] = NCI Yeast Anticancer Drug Screen. Data for the sgs1 mgt1 strain (AID 161);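 also: 0% = growth of cultures given vehicle only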; settings: S. cerevisiae sgs1 mgt1 strain, stronger effect = higher value; at 50.0 µM unless noted
Procedure, shortened: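 Read-out: growth inhibition vs vehicle controls. Cells: mutant yeast strain deficient in DNA damage repair.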

[4] = NCI Yeast Anticancer Drug Screen. Data for the cln2 rad14 strain (AID 165);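 also: 0% = growth equal to vehicle treated cultures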; settings: S. cerevisiae cln2 rad14 strain, stronger effect = higher value; at 50.0 µM unless noted
Procedure, shortened: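 Compounds are applied to the cln2 rad14 yeast strain, and growth is then compared with that of vehicle-treated cultures to give inhibition.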

[5] = NCI Yeast Anticancer Drug Screen. Data for the bub3 strain (AID 167); settings: S. cerevisiae bub3 mutant strain, stronger effect = higher value; at 50.0 µM unless noted
Procedure, shortened: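 Growth of a checkpoint-deficient yeast mutant is measured after compound exposure. Values represent inhibition relative to vehicle.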

[6] = NCI Yeast Anticancer Drug Screen. Data for the mlh1 rad18 strain (AID 175); settings: S. cerevisiae mlh1 rad18 strain growth inhibition, stronger effect = higher value; at 50.0 µM unless noted
Procedure, shortened: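 Read-out is yeast growth inhibition, calculated against vehicle-only controls. The compound was applied to a strain engineered with DNA damage repair alterations.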

Measured: growth inhibition

CC(=O)NCCc1ccccc1
inactive: [1] -18.2% | [2] 20.9% | [3] 3.2% | [4] -19.3% | [5] 10% | [6] -0.1%

C[C@@]1([N+](=O)[O-])CC2CCC1C2 (some centres undefined)
inactive: [1] -3.9% | [2] -12.5% | [3] -16.4% | [4] -6.45% | [5] 2.55% | [6] -9.55%

C=CCC(Cc1ccccc1)C(N)=O (centres undefined)
inactive: [1] -21.1% | [2] -51.7% | [3] -14.5% | [4] 10.6% | [5] -22.2% | [6] 14.4%

O=C(O)NC(=O)c1cc([N+](=O)[O-])ccc1COC1CCCCO1 (centres undefined)
inactive: [1] 5.95% | [2] -0.85% | [3] 2.55% | [4] -11.7% | [5] 14.9% | [6] 0.75%

O=c1[nH]c(=O)c2nc3c(=O)[nH]c(=O)[nH]c3nc2[nH]1
inactive: [1] -14.2% | [2] -21.1% | [3] 0.95% | [4] -5.95% | [5] 2.65% | [6] -27.1%

CCNC(=O)c1ccc(C(C)C)cc1
inactive: [1] 8.4% | [2] -7.2% | [3] 14.2% | [4] 4.75% | [5] 2.15% | [6] 5.75%

COC(=O)N1C=NC2C3(C)C(C)=C(C)C3(C)C21C (centres undefined)
inactive: [1] 0.35% | [2] -3.55% | [3] -4.1% | [4] -24.9% | [5] -0.4% | [6] -7.45%

CCC(=O)OC(CCC1CCCO1)CCC1CCCO1 (centres undefined)
inactive: [1] 11.5% | [2] 12.2% | [3] 3.75% | [4] 12.4% | [5] 22.9% | [6] -3.55%

O=c1c2ccccc2[nH]c(=S)n1CCc1ccccn1
inactive: [1] 2.35% | [2] 6.9% | [3] 64.6% | [4] 8.55% | [5] 14.3% | [6] -7.65%

Cc1cccc(C)c1NC(=O)CCc1nnc2s/c(=C\c3ccc(N(C)C)cc3)c(=O)n12
inactive: [1] 29.8% | [2] 30.1% | [3] 25.6% | [4] 0.15% | [5] 4.85% | [6] 10.3%

C=CCOC(=O)c1ccc(C(C)C)cc1
inactive: [1] 25.1% | [2] 12% | [3] 9.5% | [4] 7.6% | [5] 8% | [6] 35.6%

CC(=O)OCC(OC(C)=O)C(OC(C)=O)C(/C=N/N(C(C)=O)S(=O)(=O)c1ccc(/C=C2\NC(=O)NC2=O)cc1)OC(C)=O (centres undefined)
inactive: [1] -42.5% | [2] -23.6% | [3] -34.6% | [4] -2.45% | [5] -18.9% | [6] -25.6%

c1ccc(N=C(Nc2ccccn2)Nc2ccccn2)nc1
inactive: [1] 5.15% | [2] -7.2% | [3] 1.1% | [4] -34% | [5] -14.7% | [6] -25.1%

C[n+]1ccc(/C=N/O)cc1
inactive: [1] -5.05% | [2] -22.4% | [3] -0.45% | [4] 2.95% | [5] 8.45% | [6] -11.2%

CC(O[Si](C)(C)C)C1C=CC(C)n2c(=O)n(-c3ccccc3)c(=O)n21 (centres undefined)
inactive: [1] 4.65% | [2] -26.6% | [3] -34.3% | [4] -7.6% | [5] -55.6% | [6] -18.2%

O=C(C[n+]1cc(Br)cc2ccccc21)c1ccc(F)cc1
inactive: [1] 24.8% | [2] 19.9% | [3] 37.3% | [4] 39.4% | [5] 4.7% | [6] 30.2%

Nc1ccc2ncc(Nc3ccc(F)cc3)nc2c1
inactive: [1] 37.7% | [2] -22.6% | [3] 25.1% | [4] 23.4% | [5] 17.8% | [6] 15.6%

CCCNCCC
inactive: [1] 2.1% | [2] -5.4% | [3] 14.5% | [4] -12.4% | [5] 4.2% | [6] 1.65%

Nc1ccc(S(=O)(=O)Nc2cc(C(F)(F)F)cc(C(F)(F)F)c2)cc1
inactive: [1] 12.9% | [2] 16.6% | [3] 28.6% | [4] 41.6% | [5] 10.7% | [6] 32%

Source: PubChem BioAssay (NCI)
